# Results filed as inconclusive are left out. Where a call stands in place of a potency, no number is given. Calls of active or inactive are those of the source. The call rests on the fitted dose curve; in most records, active means well fitted inhibition curve with a large enough effect; inconclusive means small, poorly fitted or top-dose-only effect; inactive means flat fitted curve, though single readings scatter.
# System: P94_40
# Experiment: qHTS profiling for inhibitors of Plasmodium falciparum proliferation (AID 504749); further: nearly all actives have a fitted effect of over 60% in size
# Settings: P. falciparum in erythrocytes, SYBR Green DNA, 72 h; series mostly up to 28.7 µM
# Method in brief: (§1)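 P. falciparum-infected erythrocytes (0.3% parasitemia, 2.5% hematocrit) incubated with compound 72 h at 37 C, 5% CO2. Parasite DNA detected by SYBR Green after lysis, overnight at room temperature; normalised to 0.29 uM artemisinin and DMSO.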
# Potency means the concentration at half of the fitted maximal effect.
row,SMILES,Potency
1,C[C@H](N)Cc1ccccc1,inactive
2,C[C@]12C=CC(=O)C=C1CC[C@@H]1C2CC[C@]2(C)OC(=O)CCC12 (some centres not stated),inactive
3,OCC(O)[C@H]1O[C@@H]2O[C@H](C(Cl)(Cl)Cl)O[C@@H]2[C@H]1O (some centres not stated),inactive
4,CC1(C)[C@@H](C=C(Cl)Cl)[C@@H]1C(=O)OCc1c(F)c(F)cc(F)c1F,inactive
5,CC1(C)S[C@@H]2[C@H](N)C(=O)N2C1C(=O)O (some centres not stated),inactive
6,C=C1Nc2ccccc2C(=O)N1c1ccccc1C,inactive
7,CC1OC(O[C@H]2C[C@@H](O)[C@]3(CO)[C@@H]4C(CC[C@]3(O)C2)[C@@]2(O)CC[C@H](C3=CC(=O)OC3)[C@@]2(C)C[C@H]4O)C(O)C(O)C1O (some centres not stated),inactive
8,O=[N+]([O-])OC1CO[C@H]2C(O[N+](=O)[O-])COC12 (some centres not stated),inactive
9,CCOC(=O)/C=C(C)/C=C/CC(C)CCCC(C)C (configuration not stated),inactive
10,[S]=[Sb][S][Sb]=[S],inactive
11,CN1C2CCC1C(C(=O)O)C(OC(=O)c1ccccc1)C2 (configuration not stated),inactive
12,C[C@@H]1CC[C@H]2[C@@H](C)C(=O)O[C@@H]3OC4(C)CC[C@@H]1C32OO4 (some centres not stated),2.8 nM (active)
13,Cc1ccc2c(c1)[C@@H]1CN(C)CC[C@H]1N2,inactive
14,Nc1nc(O)c(-c2ccccc2)o1,inactive
15,C=CC[N+]1(C)CCC23c4c5ccc(O)c4O[C@H]2C(=O)CC[C@@]3(O)C1C5 (some centres not stated),inactive
16,OC[C@@H](O)[C@H]1O[C@@H]2OC(C(Cl)(Cl)Cl)O[C@H]2[C@H]1O (some centres not stated),inactive
17,CCCCCCC(=O)O[C@H]1CC[C@H]2[C@@H]3CCC4CC(=O)C=C(C)[C@]4(C)[C@H]3CC[C@]12C (some centres not stated),inactive
18,Cc1cc(C)cc(C(=O)OC2CC3CCC(C2)N3C)c1 (configuration not stated),inactive
19,CCCN1CCCC2Cc3nc(N)ncc3CC21 (configuration not stated),inactive
20,COc1ccc2c3c1O[C@H]1[C@@H](O)C=C[C@H]4C(C2)NCCC341 (some centres not stated),inactive
21,CCCCCC(O)C1C(=O)OC(C)C(O)\C=C/C=C\C=C/C=C\C=C(\C)C(O)C(O)C(O)CC(O)CC(O)CC(O)CC(O)CC1O (configuration not stated),inactive
22,CCCCCc1cc(O)c2c(c1)OC(C)(C)C1CC=C(C)CC21 (configuration not stated),2510 nM (active)

# System: PAD
# Experiment: as above
# Settings: P. falciparum in erythrocytes, SYBR Green DNA, 72 h; series mostly up to 28.7 µM
# Method in brief: as §1
row,SMILES,Potency
1,C[C@H](N)Cc1ccccc1,inactive
2,C[C@]12C=CC(=O)C=C1CC[C@@H]1C2CC[C@]2(C)OC(=O)CCC12 (some centres not stated),inactive
3,OCC(O)[C@H]1O[C@@H]2O[C@H](C(Cl)(Cl)Cl)O[C@@H]2[C@H]1O (some centres not stated),inactive
4,CC1(C)[C@@H](C=C(Cl)Cl)[C@@H]1C(=O)OCc1c(F)c(F)cc(F)c1F,inactive
5,CC1(C)S[C@@H]2[C@H](N)C(=O)N2C1C(=O)O (some centres not stated),inactive
6,C=C1Nc2ccccc2C(=O)N1c1ccccc1C,inactive
7,CC1OC(O[C@H]2C[C@@H](O)[C@]3(CO)[C@@H]4C(CC[C@]3(O)C2)[C@@]2(O)CC[C@H](C3=CC(=O)OC3)[C@@]2(C)C[C@H]4O)C(O)C(O)C1O (some centres not stated),inactive
8,O=[N+]([O-])OC1CO[C@H]2C(O[N+](=O)[O-])COC12 (some centres not stated),inactive
9,CCOC(=O)/C=C(C)/C=C/CC(C)CCCC(C)C (configuration not stated),inactive
10,[S]=[Sb][S][Sb]=[S],inactive
11,CN1C2CCC1C(C(=O)O)C(OC(=O)c1ccccc1)C2 (configuration not stated),inactive
12,C[C@@H]1CC[C@H]2[C@@H](C)C(=O)O[C@@H]3OC4(C)CC[C@@H]1C32OO4 (some centres not stated),7.1 nM (active)
13,Cc1ccc2c(c1)[C@@H]1CN(C)CC[C@H]1N2,inactive
14,Nc1nc(O)c(-c2ccccc2)o1,inactive
15,C=CC[N+]1(C)CCC23c4c5ccc(O)c4O[C@H]2C(=O)CC[C@@]3(O)C1C5 (some centres not stated),inactive
16,OC[C@@H](O)[C@H]1O[C@@H]2OC(C(Cl)(Cl)Cl)O[C@H]2[C@H]1O (some centres not stated),inactive
17,CCCCCCC(=O)O[C@H]1CC[C@H]2[C@@H]3CCC4CC(=O)C=C(C)[C@]4(C)[C@H]3CC[C@]12C (some centres not stated),inactive
18,CCCN1CCCC2Cc3nc(N)ncc3CC21 (configuration not stated),inactive
19,COc1ccc2c3c1O[C@H]1[C@@H](O)C=C[C@H]4C(C2)NCCC341 (some centres not stated),inactive
20,CCCCCC(O)C1C(=O)OC(C)C(O)\C=C/C=C\C=C/C=C\C=C(\C)C(O)C(O)C(O)CC(O)CC(O)CC(O)CC(O)CC1O (configuration not stated),inactive
21,CCCCCc1cc(O)c2c(c1)OC(C)(C)C1CC=C(C)CC21 (configuration not stated),1780 nM (active)

# System: PC15
# Experiment: as above
# Settings: P. falciparum in erythrocytes, SYBR Green DNA, 72 h; series mostly up to 28.7 µM
# Method in brief: as §1
row,SMILES,Potency
1,C[C@H](N)Cc1ccccc1,inactive
2,C[C@]12C=CC(=O)C=C1CC[C@@H]1C2CC[C@]2(C)OC(=O)CCC12 (some centres not stated),inactive
3,OCC(O)[C@H]1O[C@@H]2O[C@H](C(Cl)(Cl)Cl)O[C@@H]2[C@H]1O (some centres not stated),inactive
4,CC1(C)[C@@H](C=C(Cl)Cl)[C@@H]1C(=O)OCc1c(F)c(F)cc(F)c1F,inactive
5,CC1(C)S[C@@H]2[C@H](N)C(=O)N2C1C(=O)O (some centres not stated),inactive
6,C=C1Nc2ccccc2C(=O)N1c1ccccc1C,inactive
7,O=[N+]([O-])OC1CO[C@H]2C(O[N+](=O)[O-])COC12 (some centres not stated),inactive
8,CCOC(=O)/C=C(C)/C=C/CC(C)CCCC(C)C (configuration not stated),inactive
9,[S]=[Sb][S][Sb]=[S],inactive
10,CN1C2CCC1C(C(=O)O)C(OC(=O)c1ccccc1)C2 (configuration not stated),inactive
11,C[C@@H]1CC[C@H]2[C@@H](C)C(=O)O[C@@H]3OC4(C)CC[C@@H]1C32OO4 (some centres not stated),10 nM (active)
12,Cc1ccc2c(c1)[C@@H]1CN(C)CC[C@H]1N2,inactive
13,Nc1nc(O)c(-c2ccccc2)o1,inactive
14,C=CC[N+]1(C)CCC23c4c5ccc(O)c4O[C@H]2C(=O)CC[C@@]3(O)C1C5 (some centres not stated),inactive
15,OC[C@@H](O)[C@H]1O[C@@H]2OC(C(Cl)(Cl)Cl)O[C@H]2[C@H]1O (some centres not stated),inactive
16,CCCN1CCCC2Cc3nc(N)ncc3CC21 (configuration not stated),inactive
17,COc1ccc2c3c1O[C@H]1[C@@H](O)C=C[C@H]4C(C2)NCCC341 (some centres not stated),inactive
18,CCCCCC(O)C1C(=O)OC(C)C(O)\C=C/C=C\C=C/C=C\C=C(\C)C(O)C(O)C(O)CC(O)CC(O)CC(O)CC(O)CC1O (configuration not stated),inactive
19,CCCCCc1cc(O)c2c(c1)OC(C)(C)C1CC=C(C)CC21 (configuration not stated),5010 nM (active)
